# Experimental data taken from PubChem BioAssay (NCI).
# The panel holds about 79,000 compounds, 15% with a hit somewhere; the sample as a whole holds those more often. Values without a mark were called inactive. Active and inactive are the calls of the source. Rule as the data show it: active = growth inhibition above about 70%; inactive = the rest.
# Key:
# [1] = NCI Yeast Anticancer Drug Screen. Data for the rad52 strain (AID 147);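 also: 0% = growth of vehicle-treated control cultures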; settings: S. cerevisiae rad52 mutant growth inhibition, active compounds read high
# Method in brief: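 Growth of repair-deficient yeast cells was compared between compound-treated and vehicle-treated cultures to give percent inhibition.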
# [2] = NCI Yeast Anticancer Drug Screen. Data for the wt1 strain (AID 149);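 also: 0% = growth of vehicle-treated wt1 cultures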; settings: S. cerevisiae wt1 strain (SPY 50644) growth inhibition, active compounds read high
# Method in brief: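 Growth inhibition read against vehicle controls after compound exposure of the wt1 yeast strain.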
# [3] = NCI Yeast Anticancer Drug Screen. Data for the rad50EPP+ strain (AID 151);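 also: 0% = growth of vehicle-treated control cultures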; settings: S. cerevisiae rad50 mutant strain, active compounds read high
# Method in brief: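 Measured: growth inhibition of rad50EPP+ yeast. Reference: vehicle-treated controls. Screen uses strains with defined genetic alterations in DNA damage repair or cell cycle control.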
# [4] = NCI Yeast Anticancer Drug Screen. Data for the mgt1 strain (AID 153); settings: S. cerevisiae mgt1 mutant growth inhibition, active compounds read high
# Method in brief: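 Compounds were applied to mgt1 mutant yeast, and growth was then compared against vehicle-treated control cultures to give percent inhibition.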
# [5] = NCI Yeast Anticancer Drug Screen. Data for the rad50 strain (AID 155);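 also: 0% = growth of vehicle-only cultures of the same strain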; settings: S. cerevisiae rad50 strain growth inhibition, active compounds read high
# Method in brief: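 Readout: growth inhibition relative to vehicle-treated cultures. Compound exposure was carried out in a genetically defined yeast strain deficient in DNA damage repair.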
# [6] = NCI Yeast Anticancer Drug Screen. Data for the mec2-1 strain (AID 157); settings: S. cerevisiae mec2-1 strain, active compounds read high
# Method in brief: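 Compounds were applied to mec2-1 yeast cells. Their growth was then compared with that of vehicle-treated cultures to give growth inhibition.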
# [7] = NCI Yeast Anticancer Drug Screen. Data for the rad14 strain (AID 159);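 also: 0% = growth of vehicle-treated control cultures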; settings: S. cerevisiae rad14 strain growth inhibition, active compounds read high
# Method in brief: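 Growth inhibition vs vehicle controls; genetically altered yeast strain (DNA damage repair defect) treated with test compounds.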
# [8] = NCI Yeast Anticancer Drug Screen. Data for the sgs1 mgt1 strain (AID 161);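 also: 0% = growth of cultures given vehicle only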; settings: S. cerevisiae sgs1 mgt1 strain, active compounds read high
# Method in brief: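 This yeast growth screen uses a strain with defined DNA-repair lesions; compound-treated growth is compared with vehicle-treated growth.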
# [9] = NCI Yeast Anticancer Drug Screen. Data for the CLN2oe strain (AID 163);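 also: 0% = growth of vehicle-only control cultures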; settings: S. cerevisiae CLN2oe strain, active compounds read high
# Method in brief: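 Cells of an engineered yeast line with disturbed cell-cycle regulation are treated with compound. Inhibition of growth is then calculated relative to the vehicle-treated reference.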
# [10] = NCI Yeast Anticancer Drug Screen. Data for the cln2 rad14 strain (AID 165);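 also: 0% = growth equal to vehicle treated cultures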; settings: S. cerevisiae cln2 rad14 strain, active compounds read high
# Method in brief: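 Strain: cln2 rad14 yeast, altered in cell cycle control and DNA damage repair. Read-out: growth inhibition vs vehicle.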
# [11] = NCI Yeast Anticancer Drug Screen. Data for the bub3 strain (AID 167); settings: S. cerevisiae bub3 mutant strain, active compounds read high
# Method in brief: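 Readout: yeast growth inhibition, expressed relative to vehicle-only wells. The test organism is a mutant strain from a panel with lesions in DNA repair or checkpoint genes.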
# [12] = NCI Yeast Anticancer Drug Screen. Data for the wt2 strain (AID 169);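 also: 0% = growth of vehicle-treated yeast cultures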; settings: S. cerevisiae wt2 strain growth inhibition, active compounds read high
# Method in brief: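 Growth of compound-treated yeast is measured and expressed as inhibition relative to vehicle-only controls.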
# [13] = NCI Yeast Anticancer Drug Screen. Data for the mlh1 strain (AID 171);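 also: 0% = growth of vehicle-treated control cultures of the same strain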; settings: S. cerevisiae mlh1 strain growth inhibition, active compounds read high
# Method in brief: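 Test agents were incubated with yeast bearing a defined DNA damage repair or cell cycle control alteration; values are growth inhibition normalised to vehicle-treated cultures.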
# [14] = NCI Yeast Anticancer Drug Screen. Data for the sgs1 strain (AID 173);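 also: 0% = growth of vehicle-only control cultures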; settings: S. cerevisiae sgs1 mutant, active compounds read high
# Method in brief: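 Strain with an altered DNA repair or cell cycle pathway exposed to compound. Growth then measured. Value = inhibition versus vehicle control.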
# [15] = NCI Yeast Anticancer Drug Screen. Data for the mlh1 rad18 strain (AID 175); settings: S. cerevisiae mlh1 rad18 strain growth inhibition, active compounds read high
# Method in brief: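 A repair-deficient yeast strain is exposed to test compound, and growth is scored relative to vehicle-treated controls.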
# [16] = NCI Yeast Anticancer Drug Screen. Data for the rad18 strain (AID 177); settings: S. cerevisiae rad18 mutant growth inhibition, active compounds read high
# Method in brief: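 DNA-repair-defective yeast; compound treatment; growth inhibition scored against vehicle.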
# [17] = at 5.0 µM (retest, dose inferred, filed as 0.5)
# [18] = at 50.0 µM (retest, dose inferred, filed as 5.0)
smiles,measurement,setting,value
O=[N+]([O-])c1ccc2c(c1)C(N1CCN(CCO)CC1)Cc1ccc(F)cc1S2 (stereo unspecified),growth inhibition,[1]; at 1.2 µM,-2%
same,growth inhibition,[1]; at 3.7 µM,-2%
same,growth inhibition,[1]; at 11.0 µM,-3%
same,growth inhibition,[1]; at 33.0 µM,-2%
same,growth inhibition,[1]; at 100.0 µM,18%
same,growth inhibition,[2]; at 1.2 µM,-2%
same,growth inhibition,[2]; at 3.7 µM,-3%
same,growth inhibition,[2]; at 11.0 µM,-3%
same,growth inhibition,[2]; at 33.0 µM,-3%
same,growth inhibition,[2]; at 100.0 µM,15%
same,growth inhibition,[3]; at 1.2 µM,-2%
same,growth inhibition,[3]; at 3.7 µM,-1%
same,growth inhibition,[3]; at 11.0 µM,-1%
same,growth inhibition,[3]; at 33.0 µM,-1%
same,growth inhibition,[3]; at 100.0 µM,1%
same,growth inhibition,[4]; at 1.2 µM,-1%
same,growth inhibition,[4]; at 3.7 µM,-3%
same,growth inhibition,[4]; at 11.0 µM,-5%
same,growth inhibition,[4]; at 33.0 µM,-4%
same,growth inhibition,[4]; at 100.0 µM,34%
same,growth inhibition,[5]; at 1.2 µM,1%
same,growth inhibition,[5]; at 3.7 µM,1%
same,growth inhibition,[5]; [17],3%
same,growth inhibition,[5]; at 11.0 µM,1%
same,growth inhibition,[5]; at 33.0 µM,2%
same,growth inhibition,[5]; [18],71% (active)
same,growth inhibition,[5]; at 50.0 µM,44.2%
same,growth inhibition,[5]; at 100.0 µM,62%
same,growth inhibition,[6]; at 1.2 µM,-8%
same,growth inhibition,[6]; at 3.7 µM,-2%
same,growth inhibition,[6]; [17],0%
same,growth inhibition,[6]; at 11.0 µM,-4%
same,growth inhibition,[6]; at 33.0 µM,-4%
same,growth inhibition,[6]; [18],48%
same,growth inhibition,[6]; at 50.0 µM,-3.7%
same,growth inhibition,[6]; at 100.0 µM,8%
same,growth inhibition,[7]; at 1.2 µM,-2%
same,growth inhibition,[7]; at 3.7 µM,-1%
same,growth inhibition,[7]; at 11.0 µM,1%
same,growth inhibition,[7]; at 33.0 µM,15%
same,growth inhibition,[7]; at 100.0 µM,93% (active)
same,growth inhibition,[8]; [17],13%
same,growth inhibition,[8]; [18],90% (active)
same,growth inhibition,[8]; at 50.0 µM,72.8% (active)
same,growth inhibition,[9]; at 1.2 µM,-6%
same,growth inhibition,[9]; at 3.7 µM,-5%
same,growth inhibition,[9]; at 11.0 µM,0%
same,growth inhibition,[9]; at 33.0 µM,1%
same,growth inhibition,[9]; at 100.0 µM,20%
same,growth inhibition,[10]; [17],2%
same,growth inhibition,[10]; [18],43%
same,growth inhibition,[10]; at 50.0 µM,78.6% (active)
same,growth inhibition,[11]; at 1.2 µM,-1%
same,growth inhibition,[11]; at 3.7 µM,-4%
same,growth inhibition,[11]; [17],-2%
same,growth inhibition,[11]; at 11.0 µM,0%
same,growth inhibition,[11]; at 33.0 µM,-5%
same,growth inhibition,[11]; [18],79% (active)
same,growth inhibition,[11]; at 50.0 µM,-1.1%
same,growth inhibition,[11]; at 100.0 µM,24%
same,growth inhibition,[12]; at 1.2 µM,-2%
same,growth inhibition,[12]; at 3.7 µM,-3%
same,growth inhibition,[12]; at 11.0 µM,-3%
same,growth inhibition,[12]; at 33.0 µM,-3%
same,growth inhibition,[12]; at 100.0 µM,36%
same,growth inhibition,[13]; at 1.2 µM,-3%
same,growth inhibition,[13]; at 3.7 µM,-3%
same,growth inhibition,[13]; at 11.0 µM,-2%
same,growth inhibition,[13]; at 33.0 µM,-3%
same,growth inhibition,[13]; at 100.0 µM,35%
same,growth inhibition,[14]; at 1.2 µM,-1%
same,growth inhibition,[14]; at 3.7 µM,-1%
same,growth inhibition,[14]; at 11.0 µM,-2%
same,growth inhibition,[14]; at 33.0 µM,0%
same,growth inhibition,[14]; at 100.0 µM,80% (active)
same,growth inhibition,[15]; [17],0%
same,growth inhibition,[15]; [18],-13%
same,growth inhibition,[15]; at 50.0 µM,44.4%
same,growth inhibition,[16]; at 1.2 µM,-3%
same,growth inhibition,[16]; at 3.7 µM,-5%
same,growth inhibition,[16]; at 11.0 µM,-3%
same,growth inhibition,[16]; at 33.0 µM,0%
same,growth inhibition,[16]; at 100.0 µM,64%
Oc1ccc2ccccc2c1C(c1ccc(Cl)cc1)c1c(O)ccc2ccccc12,growth inhibition,[1]; at 1.2 µM,-39%
same,growth inhibition,[1]; at 3.7 µM,-23%
same,growth inhibition,[1]; at 11.0 µM,-17%
same,growth inhibition,[1]; at 33.0 µM,51%
same,growth inhibition,[1]; at 100.0 µM,84% (active)
same,growth inhibition,[2]; at 1.2 µM,15%
same,growth inhibition,[2]; at 3.7 µM,-17%
same,growth inhibition,[2]; at 11.0 µM,2%
same,growth inhibition,[2]; at 33.0 µM,55%
same,growth inhibition,[2]; at 100.0 µM,84% (active)
same,growth inhibition,[3]; at 1.2 µM,-50%
same,growth inhibition,[3]; at 3.7 µM,-61%
same,growth inhibition,[3]; at 11.0 µM,-55%
same,growth inhibition,[3]; at 33.0 µM,-50%
same,growth inhibition,[3]; at 100.0 µM,-44%
same,growth inhibition,[4]; at 1.2 µM,-34%
same,growth inhibition,[4]; at 3.7 µM,-26%
same,growth inhibition,[4]; at 11.0 µM,-14%
same,growth inhibition,[4]; at 33.0 µM,43%
same,growth inhibition,[4]; at 100.0 µM,88% (active)
same,growth inhibition,[5]; at 1.2 µM,-3%
same,growth inhibition,[5]; at 3.7 µM,3%
same,growth inhibition,[5]; [17],99% (active)
same,growth inhibition,[5]; at 11.0 µM,12%
same,growth inhibition,[5]; at 33.0 µM,55%
same,growth inhibition,[5]; [18],99% (active)
same,growth inhibition,[5]; at 50.0 µM,68.3%
same,growth inhibition,[5]; at 100.0 µM,89% (active)
same,growth inhibition,[6]; at 1.2 µM,-72%
same,growth inhibition,[6]; at 3.7 µM,-67%
same,growth inhibition,[6]; [17],99% (active)
same,growth inhibition,[6]; at 11.0 µM,-39%
same,growth inhibition,[6]; at 33.0 µM,56%
same,growth inhibition,[6]; [18],99% (active)
same,growth inhibition,[6]; at 50.0 µM,83.9% (active)
same,growth inhibition,[6]; at 100.0 µM,84% (active)
same,growth inhibition,[7]; at 1.2 µM,-61%
same,growth inhibition,[7]; at 3.7 µM,-54%
same,growth inhibition,[7]; at 11.0 µM,-60%
same,growth inhibition,[7]; at 33.0 µM,-7%
same,growth inhibition,[7]; at 100.0 µM,84% (active)
same,growth inhibition,[8]; [17],-2%
same,growth inhibition,[8]; [18],94% (active)
same,growth inhibition,[8]; at 50.0 µM,19.4%
same,growth inhibition,[9]; at 1.2 µM,0%
same,growth inhibition,[9]; at 3.7 µM,5%
same,growth inhibition,[9]; at 11.0 µM,21%
same,growth inhibition,[9]; at 33.0 µM,83% (active)
same,growth inhibition,[9]; at 100.0 µM,82% (active)
same,growth inhibition,[10]; [17],56%
same,growth inhibition,[10]; [18],95% (active)
same,growth inhibition,[10]; at 50.0 µM,76.8% (active)
same,growth inhibition,[11]; at 1.2 µM,-6%
same,growth inhibition,[11]; at 3.7 µM,-15%
same,growth inhibition,[11]; [17],29%
same,growth inhibition,[11]; at 11.0 µM,-1%
same,growth inhibition,[11]; at 33.0 µM,39%
same,growth inhibition,[11]; [18],92% (active)
same,growth inhibition,[11]; at 50.0 µM,78.2% (active)
same,growth inhibition,[11]; at 100.0 µM,87% (active)
same,growth inhibition,[12]; at 1.2 µM,-22%
same,growth inhibition,[12]; at 3.7 µM,-36%
same,growth inhibition,[12]; at 11.0 µM,-20%
same,growth inhibition,[12]; at 33.0 µM,16%
same,growth inhibition,[12]; at 100.0 µM,80% (active)
same,growth inhibition,[13]; at 1.2 µM,-41%
same,growth inhibition,[13]; at 3.7 µM,-25%
same,growth inhibition,[13]; at 11.0 µM,-32%
same,growth inhibition,[13]; at 33.0 µM,26%
same,growth inhibition,[13]; at 100.0 µM,85% (active)
same,growth inhibition,[14]; at 1.2 µM,-29%
same,growth inhibition,[14]; at 3.7 µM,-39%
same,growth inhibition,[14]; at 11.0 µM,-25%
same,growth inhibition,[14]; at 33.0 µM,38%
same,growth inhibition,[14]; at 100.0 µM,88% (active)
same,growth inhibition,[15]; [17],99% (active)
same,growth inhibition,[15]; [18],99% (active)
same,growth inhibition,[15]; at 50.0 µM,54%
same,growth inhibition,[16]; at 1.2 µM,-30%
same,growth inhibition,[16]; at 3.7 µM,-8%
same,growth inhibition,[16]; at 11.0 µM,2%
same,growth inhibition,[16]; at 33.0 µM,50%
same,growth inhibition,[16]; at 100.0 µM,87% (active)
